Among the data in PubChem BioAssay (EPA / NIEHS) are outcome and AC50 values, retold here.

A word on the AC50: it is the concentration giving half of the maximal activity seen.

SMILES strings stand for the structures. Records with an inconclusive call do not appear. Active and inactive are the calls of the source. Rule for the calls, unless noted: active = hit-call score of the fitted dose curve at least 0.9, where 1 is the maximum; inconclusive = response in the unintended direction; inactive = score below 0.9.

Test [1] in a line: ATG_TCF_b_cat_CIS: Attagene CIS-FACTORIAL HepG2 Assay for human T-Cell-Factor with beta-catenin (TCF/b-cat) (AID 2282965; active = hit-call score of the fitted dose curve at least 0.9, where 1 is the maximum; inactive = score below 0.9). The settings on record: HepG2 TCF/beta-catenin cis-reporter transcription, actives raise or lower the signal. In a few lines:
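Cells of the HepG2 line carry transiently transfected reporter units whose promoters respond to endogenous factors. Twenty-four hours post-dosing, reporter mRNA induction is measured by fluorescent RT-PCR and capillary electrophoresis, with DMSO as baseline.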

Test [2] in a line: ATG_TAL_CIS: Attagene CIS-FACTORIAL HepG2 Assay for human TAL Basal Promoter (AID 2282966; active = hit-call score of the fitted dose curve at least 0.9, where 1 is the maximum; inactive = score below 0.9;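 note: background control endpoint measuring basal TAL promoter reporter mRNA not a specific factor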). The following applies: HepG2 Attagene cis-factorial TAL promoter reporter; actives raise or lower the signal. In a few lines: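 Basal-promoter background-control endpoint from a multiplexed HepG2 reporter panel. Cells were exposed 24 h, then reporter mRNA was read by RT-PCR/CE fluorescence and fitted in both directions relative to DMSO.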

Test [3] is described as follows: ATG_TGFb_CIS: Attagene CIS-FACTORIAL HepG2 Assay for human Transforming Growth Factor (TGF) (AID 2282967; active = hit-call score of the fitted dose curve at least 0.9, where 1 is the maximum; inactive = score below 0.9). The settings on record: HepG2 Attagene CIS TGFb reporter, mRNA transcription; actives raise or lower the signal. In a few lines:
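Transcript-level reporter readout: HepG2 transfectants, 24 h exposure, RNA to cDNA, reporter-specific PCR, fluorescent primer extension, capillary sizing against ROX standards. Gain- or loss-of-signal relative to DMSO.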

A short description of test [4]: ATG_VDRE_CIS: Attagene CIS-FACTORIAL HepG2 Assay for human Vitamin D Receptor Element (VDRE) (AID 2282968; active = hit-call score of the fitted dose curve at least 0.9, where 1 is the maximum; inactive = score below 0.9). The settings on record: HepG2 VDRE cis-reporter transcription, actives raise or lower the signal. An outline of the steps: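 Compounds were applied for 24 h to HepG2 cells transfected with promoter-regulated reporter units. Total RNA was reverse-transcribed, and reporter amplicons were fluorescently labelled and sized by capillary electrophoresis.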

The target of test [5] is Nuclear receptor subfamily 1 group I member 3 (Homo sapiens) (UniProt Q14994). Put plainly: ATG_CAR_TRANS: Attagene TRANS-FACTORIAL HepG2 Assay for human Constitutive Androstane Receptor (CAR) (AID 2282969).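 Note: activators raise reporter mRNA above DMSO so AC50 marks induction.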 The following applies: HepG2 Attagene TRANS-FACTORIAL CAR reporter. An outline of the steps:
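Transiently transfected HepG2, multiplex TRANS reporters (CAR-Gal4 chimera driving GAL4-UAS reporter). 24 h dosing. Readout: reporter transcript by RT-PCR + capillary electrophoresis, fluorescence intensity; positive direction vs DMSO.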

Test [6] addresses Estrogen receptor (Homo sapiens) (UniProt P03372). Put plainly: ATG_ERa_TRANS: Attagene TRANS-FACTORIAL HepG2 Assay for human Estrogen Receptor alpha (ERa) (AID 2282970). The following applies: HepG2 Attagene TRANS ERa GAL4 reporter, mRNA. In a few lines:
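Gal4-fusion ERa transactivation, measured as reporter transcript level in transiently transfected HepG2 cells. Exposure 24 h; RT-PCR plus capillary electrophoresis with fluorescence detection.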

For test [7], the target named is Steroid hormone receptor ERR1 (Homo sapiens) (UniProt P11474). Put plainly: ATG_ERRa_TRANS: Attagene TRANS-FACTORIAL HepG2 Assay for human Estrogen-Related Receptor alpha (ERRa) (AID 2282971). The following applies: HepG2 Attagene TRANS reporter, ERRa transactivation. In a few lines: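 HepG2 cells transiently transfected with GAL4-UAS reporter units and chimeric NR-Gal4 constructs; after 24 hour compound incubation, reporter mRNA quantified by RT-PCR, fluorescent labelling and capillary electrophoresis, gain of signal versus DMSO.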

The target in test [8] is X-box-binding protein 1 (Homo sapiens) (UniProt P17861). Put plainly: ATG_Xbp1_CIS: Attagene CIS-FACTORIAL HepG2 Assay for human X-box Binding Protein 1 (XBP1) (AID 2282972; active = hit-call score of the fitted dose curve at least 0.9, where 1 is the maximum; inactive = score below 0.9). The settings on record: HepG2 XBP1 cis-element reporter, Attagene multiplex; actives raise or lower the signal. An outline of the steps:
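Changes in reporter transcript abundance, read by RT-PCR and capillary electrophoresis, reflect endogenous transcription factor activity. Transfected HepG2 cells received compound for 24 hours; DMSO defined baseline for bidirectional analysis.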

The target in test [9] is Estrogen-related receptor gamma (Homo sapiens) (UniProt P62508). Put plainly: ATG_ERRg_TRANS: Attagene TRANS-FACTORIAL HepG2 Assay for human Estrogen-Related Receptor gamma (ERRg) (AID 2282977).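 Note: hits increase reporter signal over DMSO so potencies reflect activators.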 The following applies: HepG2 Attagene TRANS reporter, ERRg transactivation. In a few lines:
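Exogenous NR-Gal4 chimera activity measured as reporter transcript induction after 24 h in transiently transfected HepG2 cells. RNA reverse-transcribed, PCR-amplified, 6-FAM-labelled and resolved by capillary electrophoresis; increase over DMSO baseline.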

For test [10], the target named is Bile acid receptor (Homo sapiens) (UniProt Q96RI1). Put plainly: ATG_FXR_TRANS: Attagene TRANS-FACTORIAL HepG2 Assay for Farnesoid X Receptor (FXR) (AID 2282979).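 Note: hits raise reporter mRNA above DMSO so AC50 marks FXR activation.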 The settings on record: HepG2 Attagene TRANS FXR-GAL4 reporter transcription. In a few lines:
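HepG2 cells were transiently transfected with GAL4-UAS reporters driven by chimeric NR-Gal4 proteins and dosed for 24 h. Reporter mRNA was quantified by RT-PCR, fluorescent labelling, HpaI digestion and capillary electrophoresis, with gain of signal scored versus DMSO.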

In test [11] the target is Hepatocyte nuclear factor 4-alpha (Homo sapiens) (UniProt P41235). Put plainly: ATG_HNF4a_TRANS: Attagene TRANS-FACTORIAL HepG2 Assay for human Hepatocyte Nuclear Factor 4 alpha (HNF4a) (AID 2282982). The settings on record: HepG2 HNF4a transactivation reporter, mRNA readout. In a few lines: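 Endpoint reflects transcriptional activation of a GAL4-UAS reporter by an HNF4a-GAL4 chimera in transfected HepG2 cells, 24 h post-dosing. Fluorescence from RT-PCR products separated by capillary electrophoresis; DMSO baseline.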

Test [12] in a line: ATG_M_06_TRANS: Attagene TRANS-FACTORIAL HepG2 Assay for M06 Transcription Factor (Internal Marker) (AID 2282983). The settings on record: HepG2 Attagene TRANS M06 internal marker reporter. In a few lines: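 mRNA levels of a reporter transcript, quantified as FAM fluorescence on capillary electrophoresis, served as readout. HepG2 cells expressing exogenous GAL4-chimera reporter constructs were exposed for 24 h. Gain of signal over DMSO was evaluated.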

The target of test [13] is Nuclear receptor subfamily 4 group A member 2 (Homo sapiens) (UniProt P43354). Put plainly: ATG_NURR1_TRANS: Attagene TRANS-FACTORIAL HepG2 Assay for human Nuclear Receptor Related Protein 1 (NURR1) (AID 2282985). The following applies: HepG2 Attagene TRANS reporter, mRNA readout. An outline of the steps:
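Endpoint: reporter mRNA increase relative to DMSO. HepG2 cells transfected with reporter units, treated 24 h; RNA processed by RT-PCR, labelling, HpaI digestion and capillary electrophoresis.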

Test [14] deals with Transcriptional activator Myb (Homo sapiens) (UniProt P10242). Put plainly: ATG_Myb_CIS: Attagene CIS-FACTORIAL HepG2 Assay for human Myeloblastosis (Myb) Proto-Oncogene Transcription Factor (AID 2282986; active = hit-call score of the fitted dose curve at least 0.9, where 1 is the maximum; inactive = score below 0.9). The following applies: HepG2 Attagene CIS-FACTORIAL Myb reporter transcription; actives raise or lower the signal. An outline of the steps:
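Steps: transfect HepG2 with cis-regulated reporter units; dose with chemical for 24 h; isolate RNA, reverse-transcribe, PCR-amplify and FAM-label reporter sequences; digest with HpaI; resolve by capillary electrophoresis. Activity fitted in both directions relative to DMSO.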

Test [15] is described as follows: ATG_M_19_TRANS: Attagene TRANS-FACTORIAL HepG2 Assay for M19 Transcription Factor (Internal Marker) (AID 2282974). The settings on record: HepG2 Attagene TRANS-FACTORIAL M19 internal marker reporter. An outline of the steps:
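Cells: human HepG2, transiently transfected with multiplexed reporter transcription units. Exposure: 24 h. Detection: RT-PCR of reporter mRNA with capillary electrophoresis. Analysis: gain-of-signal vs DMSO.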

A short description of test [16]: ATG_GAL4_TRANS: Attagene TRANS-FACTORIAL HepG2 Assay for GAL4 (Internal Marker) (AID 2282976). The settings on record: HepG2 Attagene TRANS GAL4 internal marker reporter. An outline of the steps: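 Background-control readout: GAL4-UAS reporter transcript in transiently transfected HepG2 cells after 24 h compound exposure. Measured by RT-PCR, 6-FAM primer extension, HpaI digest and capillary electrophoresis; gain-of-signal fit versus DMSO.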

Test [17] addresses Glucocorticoid receptor (Homo sapiens) (UniProt P04150). Put plainly: ATG_GR_TRANS: Attagene TRANS-FACTORIAL HepG2 Assay for human Glucocorticoid Receptor (GR) (AID 2282978).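 Note: activators score as hits since higher reporter transcript over DMSO is fitted.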 The settings on record: HepG2 Attagene TRANS GR reporter, mRNA transcription. An outline of the steps: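 In this trans-factorial format, exogenous NR-GAL4 chimeric proteins in transfected HepG2 cells regulate GAL4-UAS reporter transcription. After 24 h treatment, reporter mRNA induction relative to DMSO is read by RT-PCR and capillary electrophoresis.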

Test [18] has as its target Oxysterols receptor LXR-alpha (Homo sapiens) (UniProt Q13133). Put plainly: ATG_LXRa_TRANS: Attagene TRANS-FACTORIAL HepG2 Assay for human Liver X Receptor alpha (LXRa) (AID 2282980). The following applies: HepG2 Attagene TRANS reporter, LXRa transactivation. An outline of the steps:
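HepG2 cells transiently transfected with GAL4-UAS reporter units for chimeric NR-Gal4 proteins, exposed to chemicals for 24 h. Reporter mRNA quantified by RT-PCR and capillary electrophoresis; gain of signal fitted relative to DMSO.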

The target in test [19] is Oxysterols receptor LXR-beta (Homo sapiens) (UniProt P55055). Put plainly: ATG_LXRb_TRANS: Attagene TRANS-FACTORIAL HepG2 Assay for human Liver X Receptor beta (LXRb) (AID 2282981). The following applies: HepG2 Attagene TRANS GAL4-LXRb reporter, mRNA. An outline of the steps: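 Multiplexed reporter assay, HepG2, 24 h dosing. Fluorescence of labelled RT-PCR products after capillary electrophoresis gives transcript level; positive fitting direction relative to DMSO.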

Test [20] in a line: ATG_M_32_TRANS: Attagene TRANS-FACTORIAL HepG2 Assay for M32 Transcription Factor (Internal Marker) (AID 2282984). The settings on record: HepG2 Attagene TRANS M32 internal marker reporter. An outline of the steps: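 Internal-marker readout from a multiplexed transcription reporter panel. HepG2 cells were transfected with GAL4-UAS reporter units, treated 24 hours, and reporter transcript levels determined by fluorescence after RT-PCR and capillary separation.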

Chain of Nuclear receptor subfamily 1 group I member 3 (Homo sapiens) (Q14994 whole entry, looked up, the tested form may be a part): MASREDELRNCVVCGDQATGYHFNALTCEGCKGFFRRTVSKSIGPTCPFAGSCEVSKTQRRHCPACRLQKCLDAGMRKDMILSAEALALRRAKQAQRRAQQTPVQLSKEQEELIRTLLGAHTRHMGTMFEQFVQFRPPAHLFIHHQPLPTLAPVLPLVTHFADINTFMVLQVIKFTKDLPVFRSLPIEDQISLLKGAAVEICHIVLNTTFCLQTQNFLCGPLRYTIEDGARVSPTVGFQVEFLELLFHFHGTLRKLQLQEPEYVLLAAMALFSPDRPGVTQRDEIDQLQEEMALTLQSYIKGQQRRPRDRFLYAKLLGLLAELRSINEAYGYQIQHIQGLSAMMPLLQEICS
Chain of Estrogen-related receptor gamma (Homo sapiens) (P62508 whole entry, looked up, the tested form may be a part): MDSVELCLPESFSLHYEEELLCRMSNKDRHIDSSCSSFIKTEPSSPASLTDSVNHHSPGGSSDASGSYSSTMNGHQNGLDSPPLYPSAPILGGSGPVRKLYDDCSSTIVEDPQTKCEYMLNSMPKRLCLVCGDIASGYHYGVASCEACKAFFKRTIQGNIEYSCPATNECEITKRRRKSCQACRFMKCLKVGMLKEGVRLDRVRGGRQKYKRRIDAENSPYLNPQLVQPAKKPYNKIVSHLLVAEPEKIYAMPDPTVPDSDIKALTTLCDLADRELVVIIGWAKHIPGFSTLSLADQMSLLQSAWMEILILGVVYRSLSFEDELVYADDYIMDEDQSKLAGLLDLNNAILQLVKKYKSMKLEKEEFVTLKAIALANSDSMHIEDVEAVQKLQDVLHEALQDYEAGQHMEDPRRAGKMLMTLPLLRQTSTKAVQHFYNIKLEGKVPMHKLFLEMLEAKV
Chain of Transcriptional activator Myb (Homo sapiens) (P10242 whole entry, looked up): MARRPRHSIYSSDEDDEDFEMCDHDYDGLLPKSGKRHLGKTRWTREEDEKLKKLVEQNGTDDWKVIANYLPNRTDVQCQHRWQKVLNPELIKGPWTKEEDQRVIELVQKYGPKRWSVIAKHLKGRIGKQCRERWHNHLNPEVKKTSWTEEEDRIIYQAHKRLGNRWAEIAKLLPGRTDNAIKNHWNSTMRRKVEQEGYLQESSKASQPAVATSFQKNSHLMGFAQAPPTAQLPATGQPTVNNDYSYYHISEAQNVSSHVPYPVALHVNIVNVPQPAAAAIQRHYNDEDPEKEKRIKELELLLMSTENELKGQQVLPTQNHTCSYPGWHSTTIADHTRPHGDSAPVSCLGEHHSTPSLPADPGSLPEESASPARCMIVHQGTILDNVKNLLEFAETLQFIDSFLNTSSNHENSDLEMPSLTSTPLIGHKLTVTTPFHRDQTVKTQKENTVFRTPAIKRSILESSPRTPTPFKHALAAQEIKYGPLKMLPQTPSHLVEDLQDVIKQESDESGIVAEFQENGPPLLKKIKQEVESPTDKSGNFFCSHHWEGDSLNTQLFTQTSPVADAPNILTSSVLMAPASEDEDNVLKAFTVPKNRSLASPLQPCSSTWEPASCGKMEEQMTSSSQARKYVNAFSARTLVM
Chain of Oxysterols receptor LXR-alpha (Homo sapiens) (Q13133 whole entry, looked up, the tested form may be a part): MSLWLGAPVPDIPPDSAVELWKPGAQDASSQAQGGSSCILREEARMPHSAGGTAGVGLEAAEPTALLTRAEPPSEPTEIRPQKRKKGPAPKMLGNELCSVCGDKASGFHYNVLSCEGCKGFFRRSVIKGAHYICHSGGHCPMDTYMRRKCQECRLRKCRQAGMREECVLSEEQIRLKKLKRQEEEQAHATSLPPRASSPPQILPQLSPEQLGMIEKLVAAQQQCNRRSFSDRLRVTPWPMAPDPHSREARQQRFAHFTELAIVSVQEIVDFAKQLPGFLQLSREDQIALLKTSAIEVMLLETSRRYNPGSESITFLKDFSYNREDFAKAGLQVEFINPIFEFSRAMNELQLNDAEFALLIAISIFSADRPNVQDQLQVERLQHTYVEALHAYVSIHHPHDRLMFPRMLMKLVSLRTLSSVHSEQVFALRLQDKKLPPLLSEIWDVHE
Chain of Estrogen receptor (Homo sapiens) (P03372 whole entry, looked up, the tested form may be a part): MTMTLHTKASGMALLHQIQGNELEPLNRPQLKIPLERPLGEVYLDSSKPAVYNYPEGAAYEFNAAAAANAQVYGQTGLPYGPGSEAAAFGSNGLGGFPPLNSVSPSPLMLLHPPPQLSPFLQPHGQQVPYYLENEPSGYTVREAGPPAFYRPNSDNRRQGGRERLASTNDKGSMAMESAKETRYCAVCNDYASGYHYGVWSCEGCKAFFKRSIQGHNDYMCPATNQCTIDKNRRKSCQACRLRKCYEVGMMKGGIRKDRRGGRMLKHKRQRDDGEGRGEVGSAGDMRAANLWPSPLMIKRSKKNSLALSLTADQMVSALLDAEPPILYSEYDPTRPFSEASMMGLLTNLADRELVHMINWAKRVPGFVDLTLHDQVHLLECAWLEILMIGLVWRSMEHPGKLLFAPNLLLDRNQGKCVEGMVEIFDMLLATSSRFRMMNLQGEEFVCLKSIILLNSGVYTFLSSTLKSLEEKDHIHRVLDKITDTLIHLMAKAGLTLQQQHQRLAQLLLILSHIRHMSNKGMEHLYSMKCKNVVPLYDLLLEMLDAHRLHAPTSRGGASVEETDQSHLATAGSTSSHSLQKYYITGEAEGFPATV
Chain of Hepatocyte nuclear factor 4-alpha (Homo sapiens) (P41235 whole entry, looked up, the tested form may be a part): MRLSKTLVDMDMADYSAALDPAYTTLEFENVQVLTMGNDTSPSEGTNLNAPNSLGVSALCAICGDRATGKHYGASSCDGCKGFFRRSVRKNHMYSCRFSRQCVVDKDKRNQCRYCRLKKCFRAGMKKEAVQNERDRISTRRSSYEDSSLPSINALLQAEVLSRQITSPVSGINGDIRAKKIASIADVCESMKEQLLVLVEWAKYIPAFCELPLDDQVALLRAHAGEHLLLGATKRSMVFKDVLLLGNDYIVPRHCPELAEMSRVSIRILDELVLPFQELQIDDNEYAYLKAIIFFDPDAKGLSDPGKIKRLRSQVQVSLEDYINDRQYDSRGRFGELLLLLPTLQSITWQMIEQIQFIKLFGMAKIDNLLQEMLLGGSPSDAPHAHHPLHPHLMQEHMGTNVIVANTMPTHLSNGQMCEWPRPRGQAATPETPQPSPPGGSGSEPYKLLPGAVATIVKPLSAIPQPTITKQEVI
Chain of X-box-binding protein 1 (Homo sapiens) (P17861 whole entry, looked up): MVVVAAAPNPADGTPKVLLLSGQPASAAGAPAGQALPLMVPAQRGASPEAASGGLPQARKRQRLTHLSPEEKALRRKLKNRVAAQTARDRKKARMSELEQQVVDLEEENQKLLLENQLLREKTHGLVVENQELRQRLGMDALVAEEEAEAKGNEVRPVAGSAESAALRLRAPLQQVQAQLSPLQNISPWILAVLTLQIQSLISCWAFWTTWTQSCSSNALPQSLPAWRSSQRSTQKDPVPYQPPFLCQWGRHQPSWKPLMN
Chain of Bile acid receptor (Homo sapiens) (Q96RI1 whole entry, looked up, the tested form may be a part): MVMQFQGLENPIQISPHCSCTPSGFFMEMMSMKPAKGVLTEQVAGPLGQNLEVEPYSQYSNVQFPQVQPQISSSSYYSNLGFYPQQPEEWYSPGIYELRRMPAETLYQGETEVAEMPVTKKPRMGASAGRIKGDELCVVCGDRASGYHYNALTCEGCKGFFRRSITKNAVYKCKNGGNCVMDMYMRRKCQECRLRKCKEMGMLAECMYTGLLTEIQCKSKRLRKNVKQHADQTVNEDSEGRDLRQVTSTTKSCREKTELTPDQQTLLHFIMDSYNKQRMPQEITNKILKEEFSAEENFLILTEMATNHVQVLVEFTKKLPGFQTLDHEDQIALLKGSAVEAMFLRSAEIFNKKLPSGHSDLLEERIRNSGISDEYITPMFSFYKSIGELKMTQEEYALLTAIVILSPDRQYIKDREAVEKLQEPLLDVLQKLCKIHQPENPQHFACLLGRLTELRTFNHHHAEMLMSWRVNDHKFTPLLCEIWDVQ
Chain of Nuclear receptor subfamily 4 group A member 2 (Homo sapiens) (P43354 whole entry, looked up): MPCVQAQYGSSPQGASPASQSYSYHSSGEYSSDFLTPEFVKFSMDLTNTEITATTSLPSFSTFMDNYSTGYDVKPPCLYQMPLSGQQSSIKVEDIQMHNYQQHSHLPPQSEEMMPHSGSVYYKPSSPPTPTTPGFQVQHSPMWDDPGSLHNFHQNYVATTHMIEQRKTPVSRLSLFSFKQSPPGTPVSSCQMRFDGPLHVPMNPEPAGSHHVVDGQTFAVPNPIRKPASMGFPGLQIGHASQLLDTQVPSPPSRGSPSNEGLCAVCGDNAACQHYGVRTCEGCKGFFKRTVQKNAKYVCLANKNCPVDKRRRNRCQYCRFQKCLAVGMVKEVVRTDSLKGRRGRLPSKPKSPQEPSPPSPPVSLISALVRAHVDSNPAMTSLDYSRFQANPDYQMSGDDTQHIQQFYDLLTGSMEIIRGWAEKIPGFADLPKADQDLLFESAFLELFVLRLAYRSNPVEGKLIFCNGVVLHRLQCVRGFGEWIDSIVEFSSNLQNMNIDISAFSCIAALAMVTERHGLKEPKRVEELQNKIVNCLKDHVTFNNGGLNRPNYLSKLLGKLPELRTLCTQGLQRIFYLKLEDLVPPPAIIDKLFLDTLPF
Chain of Steroid hormone receptor ERR1 (Homo sapiens) (P11474 whole entry, looked up, the tested form may be a part): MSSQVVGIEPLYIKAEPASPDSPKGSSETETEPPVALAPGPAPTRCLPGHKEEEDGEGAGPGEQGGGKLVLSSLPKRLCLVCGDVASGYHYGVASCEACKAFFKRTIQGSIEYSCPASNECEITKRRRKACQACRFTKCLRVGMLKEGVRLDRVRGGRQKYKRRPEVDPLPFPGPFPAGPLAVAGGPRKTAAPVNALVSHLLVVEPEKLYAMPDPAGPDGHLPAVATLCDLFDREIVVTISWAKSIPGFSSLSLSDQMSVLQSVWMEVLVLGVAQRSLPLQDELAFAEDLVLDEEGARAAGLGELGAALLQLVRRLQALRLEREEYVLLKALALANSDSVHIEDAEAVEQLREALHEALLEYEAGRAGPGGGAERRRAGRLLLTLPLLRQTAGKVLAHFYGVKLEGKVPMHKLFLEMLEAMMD

For the compound `CCCCCCCOC(=O)c1ccccc1C(=O)OCCCCCCC`, the compound was called inactive in test [1], in test [2], in test [3], in test [4], in test [5] and in test [6]. Also, the call in test [7], in [8], in test [9], in test [10], in [11] and in test [12] was inactive. For the same compound, the result in test [13] and in test [14] was inactive.
As for `O=C(O)C(F)(F)C(F)(F)C(F)(F)C(F)(F)C(F)(F)C(F)(F)C(F)(F)C(F)(F)C(F)(F)C(F)(F)C(F)(F)C(F)(F)F`, the figures for the AC50 in test [1] and in test [3] were 100 µM (active) and 65.5 µM (active), respectively. The outcome in test [2], in test [4], in [5], in test [6], in [8] and in test [15] was inactive. Also, the result in test [16], in [9], in test [17], in test [10], in test [18] and in [19] was inactive. Besides, the compound was classed as inactive in [11], in test [12], in test [20], in test [13] and in test [14].
On to `NC(=O)C(F)(F)C(F)(F)C(F)(F)C(F)(F)F`, for which the result in [1], in [2], in [3], in test [4], in [5] and in test [6] was inactive. Besides, the outcome in [7], in test [8], in test [16], in test [10], in test [12] and in test [13] was inactive.
Regarding `Cc1ccc(S(=O)(=O)NCl)cc1`, the compound was classed as inactive in test [1], in [2], in test [3], in [6], in test [8] and in test [16]. Also, the outcome in [9], in test [18], in test [11], in [12], in [13] and in test [14] was inactive.
